Compounds without any hit were thinned out: in the full panel of roughly 83,000, 20% have a hit.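 Testing used 96-well plates and a 48-hour single-concentration exposure. Example: -40 means 40% of the starting cells died.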 Unmarked numbers belong to inactive results. Calls of active or inactive are those of the source. Rule for the calls: active = growth percent below 10; inactive = the rest.
Assays:
Experiment in all cases: NCI-60 one-dose screen, 48 h (100 = growth as untreated, 0 = no growth, -100 = all killed)
Details in all cases: 10 µM
786-0 renal = tested on: 786-0 renal
MALME-3M melanoma = tested on: MALME-3M melanoma
UACC-257 melanoma = tested on: UACC-257 melanoma
SN12C renal = tested on: SN12C renal
TK-10 renal = tested on: TK-10 renal
ACHN renal = tested on: ACHN renal
CAKI-1 renal = tested on: CAKI-1 renal
A498 renal = tested on: A498 renal
RPMI-8226 leukemia = tested on: RPMI-8226 leukemia
OVCAR-8 ovarian = tested on: OVCAR-8 ovarian
OVCAR-5 ovarian = tested on: OVCAR-5 ovarian
SK-OV-3 ovarian = tested on: SK-OV-3 ovarian
IGROV1 ovarian = tested on: IGROV1 ovarian
OVCAR-3 ovarian = tested on: OVCAR-3 ovarian
NCI/ADR-RES ovarian = tested on: NCI/ADR-RES ovarian
T-47D breast = tested on: T-47D breast
BT-549 breast = tested on: BT-549 breast
MDA-MB-435 melanoma = tested on: MDA-MB-435 melanoma
MCF7 breast = tested on: MCF7 breast
HCT-116 colon = tested on: HCT-116 colon

SMILES | growth (786-0 renal) | growth (MALME-3M melanoma) | growth (UACC-257 melanoma) | growth (SN12C renal) | growth (TK-10 renal) | growth (ACHN renal) | growth (CAKI-1 renal) | growth (A498 renal) | growth (RPMI-8226 leukemia) | growth (OVCAR-8 ovarian) | growth (OVCAR-5 ovarian) | growth (SK-OV-3 ovarian) | growth (IGROV1 ovarian) | growth (OVCAR-3 ovarian) | growth (NCI/ADR-RES ovarian) | growth (T-47D breast) | growth (BT-549 breast) | growth (MDA-MB-435 melanoma) | growth (MCF7 breast) | growth (HCT-116 colon)
O=C(/C=C/c1ccccc1Cl)c1nc2ccccc2n1Cc1ccc(F)cc1 | -95.3% (active) | -80% (active) | -61.1% (active) | -89.4% (active) | -44.2% (active) | -88% (active) | -40.5% (active) | 62.5% | -29.7% (active) | -66.1% (active) | -66.3% (active) | 8.31% (active) | -78.1% (active) | -50.8% (active) | -56% (active) | -66.9% (active) | -92.2% (active) | -46.7% (active) | -59.3% (active) | -96.3% (active)
C=CCN=C([Se])NC(=O)c1ccc2c(c1)OCO2 | 85.8% | 110% | 102% | 81.5% | 120% | 111% | 118% | 82.5% | 105% | 61.1% | 117% | 45.1% | 75.6% | 112% | 60.3% | 96.6% | 104% | 96.6% | 102% | 43.6%
O=C(/C=C/c1ccc(Cl)cc1Cl)c1nc2ccccc2n1Cc1ccc(F)cc1 | 19.8% | 69.1% | 66.3% | 60.4% | 93.6% | 48.7% | 53.3% | 94.8% | -31.1% (active) | 56% | 67.3% | 103% | 47% | 31.7% | 42.2% | 27.2% | 24.4% | 43.9% | 5.98% (active) | 7.22% (active)
COP(=O)(CC(F)(F)C(F)(F)F)OC | -3% (active) | -59.1% (active) | -36.5% (active) | 76.2% | -40.6% (active) | -97.6% (active) | 10.3% | 131% | 12.3% | -75.6% (active) | 68.9% | 118% | 50.2% | -3.42% (active) | 61.8% | 13.2% | 37.3% | 9.6% (active) | 3.91% (active) | -60.6% (active)
O=C(NC([Se])=NC1CCCCC1)c1ccc2c(c1)OCO2 | 44.1% | 57.3% | 50.5% | 51.9% | 55.5% | 17% | 39.6% | 31.3% | 63% | 37.7% | 72% | 8.53% (active) | 43.6% | 25.3% | 34.4% | -0.387% (active) | 96.7% | 86.4% | 81.6% | 24.7%
COc1cc(OC)c(S(=O)(=O)N(CCCl)CCCl)cc1C(=O)/C=C/c1cc(OC)c(OC)c(OC)c1 | -59.7% (active) | -15.6% (active) | -60% (active) | 8.6% (active) | 3.84% (active) | 2.37% (active) | -5.59% (active) | -0.926% (active) | -24.3% (active) | 9.85% (active) | -1.21% (active) | 9.62% (active) | 0.296% (active) | -3.7% (active) | 4.75% (active) | 21% | -84.7% (active) | -31.5% (active) | -39.2% (active) | -87.7% (active)
CC12OOC(C)(OO1)C2CCC(=O)OCCNc1ccnc2cc(Cl)ccc12 (stereo not given) | -29.3% (active) | -73% (active) | 82.1% | 84.3% | 66.3% | -93.8% (active) | -79.4% (active) | 109% | 8.42% (active) | 68% | 94.7% | 95.9% | 39.7% | -65.9% (active) | 53.2% | 16.5% | 93.1% | 31.3% | 24.2% | 0.954% (active)
CC12OOC(C)(OO1)C2CCC(=O)NCCCNc1ccnc2cc(Cl)ccc12 (stereo not given) | -12.2% (active) | -94.6% (active) | 96.2% | 91.9% | 23.4% | -100% (active) | -93.3% (active) | 114% | 39% | 94.9% | 84.4% | 103% | 67.1% | -49.6% (active) | 99.9% | 40% | 121% | 93.8% | 58.1% | 3.56% (active)

From PubChem BioAssay (NCI)
